IL1B NFkB inh: blocks IL-1B driven NFkB nuclear translocation in HUVEC cells; inhibition, % at 2 µM; HUVEC IL-1B NFkB p65 nuclear translocation imaging; actives 0.43% (n = 94,000);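 active = inhibition above about 30% together with a positive call from visual inspection of the well image, limit read from the data; inconclusive = inhibition above a set limit but visual check negative; inactive = inhibition not above a set limit, visual check negative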;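 also: nuclear over cytoplasmic p65 intensity ratio measured by imaging; 0% = IL-1B stimulated DMSO wells and 100% = unstimulated DMSO wells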
HUVEC tox IL1B: HUVEC cytotoxicity counter-screen, IL-1B stimulated. HUVEC cell count loss, Hoechst imaging. cell count reduction, % at 2 µM. actives 0.41% (n = 94,000). AID 845;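 active = cell count reduction more than 3 SD above the screen-wide mean, cut at about 70% in these data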;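 also: normalized per plate to untreated control cells as the no-loss baseline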
Cav32 inh: human Cav3.2 channel inhibition, primary screen; O95180; Cav3.2-expressing cells, Fluo-4 calcium fluorescence FDSS; stronger effect = lower value; B-score at 10 µM; actives 4% (n = 100,000);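 active = single-dose well whose peak fluorescence ratio is a statistical outlier from its plate by either plate-standardised score or position-corrected B-score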
IL1B NFkB pot: enhances IL-1B driven NFkB nuclear translocation; HUVEC IL-1B NFkB p65 nuclear translocation imaging; actives 0.3% (n = 94,000); activation, % at 2 µM; AID 819;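 active = activation above 40%, about the mean plus 3 SD, also judged a hit on visual image review; inconclusive = activation above 40% but not a hit on visual review; inactive = activation not above 40% and no visual hit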;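 also: percent activation is computed from the nuclear over cytoplasmic p65 intensity ratio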
* = called active by the depositor; ? = inconclusive; nt = not tested or not shown. Sampled rows, rich in hits. Any-hit rate of the full collection: about 4.4%.

SMILES | IL1B NFkB inh | HUVEC tox IL1B | Cav32 inh | IL1B NFkB pot
COc1ccc(Nc2oc(COc3ccc(Cl)cc3)nc2C#N)cc1 | -13 | -3 | -0.84 | 13
CSc1nc2ccc(S(=O)(=O)NC3CCCCC3)cc2s1 | 10 | 5 | nt | -10
COCCn1c(SCC(=O)Nc2ccc(Cl)c(S(=O)(=O)N(C)C)c2)nc2ccccc21 | 20 | 6 | -6.2* | -20
CC(NC(=O)CCSc1nc(-c2ccc3c(c2)OCO3)cc(C(F)(F)F)n1)c1ccccc1 (stereo not drawn) | -13 | -13 | -5.2* | 13
Cc1sc(NC(=O)CSc2nnc(C)c(=O)[nH]2)c(C#N)c1C | 4 | 27 | -0.77 | -5
CCCCN(CC)CCCNC(=O)c1cc2c(=O)n(C)c3ccccc3c2n1C | 4 | 6 | 0.18 | -4
Cc1ccc(CNC(=O)C2CCN(S(=O)(=O)N3CCOCC3)CC2)cc1 | -5 | -13 | -0.25 | 5
COc1ccc(Cn2c(CCC(=O)Nc3ccc(C)c(C)c3)nc3cccnc32)cc1 | 4 | -18 | -3.5* | -3
Cc1cccc(OCCCSc2nc3ccc(C)cc3[nH]2)c1 | 8 | -3 | -4.6* | -8
COc1ccc(C(CC(=O)c2ccccc2)S(=O)(=O)c2ccc(C)cc2)cc1 (stereo not drawn) | -69 | -17 | 0.036 | 69*
Cc1n(CC(O)COC2CCCCC2)c2ccccc2[n+]1C (stereo not drawn) | 9 | 3 | 0.68 | -9
CCOC(=O)N1CCN(S(=O)(=O)c2ccc(C)cc2)C1c1ccccc1 (stereo not drawn) | -10 | -41 | -4.1* | 10
C/C(=N\NC(=O)c1cccc(F)c1)c1ccc(Br)s1 | -21 | -111 | -0.24 | 21
Cc1cc(C(=O)OCC(=O)NCCC(C)C)c2ccccc2n1 | 1 | 11 | -0.029 | -1
c1ccc(-n2nnnc2SCc2ccccn2)cc1 | -22 | 11 | 0.59 | 22
Fc1ccc(Br)cc1C1C=C(c2ccc(Br)s2)Nc2ncnn21 (stereo not drawn) | nt | nt | -2.9* | nt
CCCCOCCCNC(=O)CCCOc1ccccc1 | -17 | 93* | 0.17 | 17
COC(=O)c1ccccc1NC(=S)NC(NC(=O)c1ccccc1[N+](=O)[O-])C(Cl)(Cl)Cl (stereo not drawn) | -13 | -82 | -8.5* | 13
CCCn1c(SCC(=O)N2c3ccccc3CCc3ccccc32)nc2c1c(=O)n(C)c(=O)n2C | -24 | -2 | 0.48 | 24
C[C@@H]1CCC[C@]2(O[C@H](CCO)C[C@@H](O)[C@@H]2O)O1 | nt | nt | -0.088 | nt
CC(=O)Nc1ccc(C(=O)CSc2nnc3scc(-c4ccccc4)n23)cc1 | -12 | 16 | 0.2 | 12
CCC(=O)NC(O)C(=O)c1ccc(C)cc1 (stereo not drawn) | 32* | 40 | -0.087 | -32
CCOC(=O)C1=NN(C(=O)c2ccc(C)cc2)C(O)(c2ccc(Cl)cc2)C1 (stereo not drawn) | 0 | 9 | -6.3* | 0
CCOc1ccccc1N1CCN(C(=O)Nc2ccc(F)c(Cl)c2)CC1 | 2 | -12 | -4.1* | -2
COc1ccc(-n2c(C)cc(C(=O)Cn3nnc4ccccc4c3=O)c2C)cc1 | -3 | 29 | -1.9 | 3
SMILES | IL1B NFkB inh | HUVEC tox IL1B | Cav32 inh | IL1B NFkB pot
Cc1ccccc1N(CC(=O)NCCSC1CCCCC1)S(=O)(=O)c1ccccc1 | -3 | -51 | -6* | 3
CC(=O)N1CCN=C1SCc1ccc(Br)cc1 | -8 | 0 | -4.8* | 8
CCn1c(SCC(=O)N2c3ccccc3CC2C)nnc1-c1ccco1 (stereo not drawn) | 45* | -13 | 0.82 | -45
CC(C)(C)n1ncc2c(=O)n(CC(=O)Nc3ccc(Cl)cc3)cnc21 | -2 | -27 | -9.5* | 2
COc1ccccc1-c1nnc(SCC(=O)c2ccc(C3CCCCC3)cc2)n1Cc1ccco1 | -13 | -7 | -4.7* | 13
Cc1[nH]nc2c1C1(CCC3(CC1)OCCO3)C(C#N)=C(N)O2 | -14 | -35 | -0.093 | 14
COc1cccc(NC(=O)CSc2nnc(-c3cc(C)n(-c4ccccc4)c3C)o2)c1 | -20 | -5 | -3.6* | 20
O=C(COc1ccccc1)NC(NC(=S)Nc1ccccc1O)C(Cl)(Cl)Cl (stereo not drawn) | -7 | -76 | -7.9* | 7
Cc1nn(-c2ccccc2)c(Cl)c1C(=O)Nc1nnc(C2CCCCC2)s1 | -9 | -2 | -4.4* | 9
CCN(CC)C(=O)CC(c1ccc(N(C)C)cc1)c1c(O)cc(OC)cc1OC (stereo not drawn) | nt | nt | 0.19 | nt
N#CC1=C(SCC(=O)NC2CC2)NC(=O)C(C#N)C12CCCCC2 (stereo not drawn) | -34 | -40 | -0.038 | 34
CCN(CC)S(=O)(=O)c1cccc(NC(=O)COC(=O)c2cc(C)oc2C)c1 | -3 | 6 | -6* | 3
CC12CCC(C(=O)N(CSC(=S)N/N=C\c3ccccc3)C1=O)C2(C)C (stereo not drawn) | 3 | 12 | -0.45 | -3
CCCN(CCC)C1=N/C(=C\c2ccco2)C(=O)N1c1ccccc1 | -8 | 2 | -4.9* | 8
O=S(=O)(N/N=C\C=C\c1ccccc1)c1ccc(Cl)cc1 | -12 | 12 | -2.2 | 12
COc1cccc(NS(=O)(=O)c2ccc3[nH]cc(C(=O)NCCC(C)C)c(=O)c3c2)c1 | 19 | 91* | -0.85 | -19
COc1ccc(NC(=O)/C(=C\c2ccc(OS(=O)(=O)c3ccc(C)cc3)cc2)NC(=O)c2ccccc2)cc1 | 14 | 0 | -2.6 | -14
CCOc1cc(C(=S)N2CCC(O)CC2)ccc1OS(=O)(=O)c1ccc(Br)cc1 | 5 | 2 | -4.9* | -5
Cc1cc2oc(=O)cc(CN3CCC(C)CC3)c2cc1Cl | 4 | 15 | -9.9* | -4
Cc1nnc(NC(=O)C2COc3ccccc3O2)s1 (stereo not drawn) | nt | nt | -0.43 | nt
COc1ccc(NC(=O)c2ccc(C)cc2Cl)c([N+](=O)[O-])c1 | 11 | 79* | 0.55 | -11
COCCn1c(SCC(=O)Nc2ccc(S(N)(=O)=O)cc2)nc2ccccc21 | -2 | 1 | 0.82 | 2
COC(=O)C1(Cc2ccc(O)cc2)OC(=O)C(O)=C1c1ccc(O)cc1 (stereo not drawn) | nt | nt | -1.4 | nt
Cc1scc(C(=O)N/N=C/c2ccc(OCC(C)C)cc2)c1C | 6 | -5 | -4.3* | -6
COc1ccc(CSCC(=O)N/N=C/c2ccccc2OCc2ccccc2)cc1 | -23 | -23 | -5.8* | 23
O=[N+]([O-])c1cccc(N=NN(CCO)c2cccc([N+](=O)[O-])c2)c1 | -10 | -20 | -0.18 | 10
CCOC(=O)c1c(-c2ccc(-c3ccccc3)cc2)csc1NC(=O)C1C2CCC(O2)C1C(=O)O (stereo not drawn) | -7 | 14 | -4.6* | 7
Cc1cccc(C)c1-n1c(C)cc(/C=N/NC(N)=S)c1C | 1 | 11 | -5.9* | -1
Cc1ccc(NS(=O)(=O)c2cc(C(=O)NCCSC3CCCCC3)ccc2C)cc1 | 6 | -20 | -4.5* | -6

Screening data (PubChem BioAssay)
